Source: PubChem BioAssay AID2685 (National Center for Advancing Translational Sciences (NCATS), 2010)
Hit rate of the full screen: of about 320,000 compounds, about 2,100 (0.66%) were called active. Another 53% or so got no clear call; they are omitted. Calls follow the shape of the dose curve; as a rule, active = well fitted inhibition curve with a large enough effect in the signal ratio, with a control signal flat (not every such curve was filed as active); inconclusive = small, poorly fitted or top-dose-only effect, or effect the other way, or a change in a side signal; inactive = flat fitted curve, though single readings scatter; the % refers to the signal ratio. What follows is part of a selection rich in actives, with near analogues and random picks from the rest.

Experiment: qHTS Assay for Lipid Storage Modulators in Drosophila S3 Cells;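 as to cell number change: cells counted by Cell Tracker Red CMTPX staining in the red channel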; as to lipid storage change, negative = inhibition: % is scaled to controls: 0 for no effect and ±100 for the full control effect
Conditions: BODIPY lipid droplet fluorescence, 18-24 h, cells fed with added oleic acid; cell number change: measured here: cell count max response; series mostly up to 46.1 µM; lipid storage change, negative = inhibition: at the top concentration
Method in brief: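 Drosophila S3 cells loaded with oleic acid (400 uM, as added) and compounds at several concentrations; lipid droplets imaged by 488-nm laser-scanning cytometry, 500–530 nm intensity and object ratio to cell channel. Percent activity normalized to 20 uM Triacsin C.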
Potency is read from the fitted curve at half-maximal effect.

SMILES	lipid storage change, negative = inhibition	cell number change [%]	Potency	outcome
COc1ccc(/C(C)=N/NC(=O)CNC(=O)/C=C\c2ccco2)cc1	6.78% (inactive)	25.3		
CCOc1ccc(C=NC23CN4CN(CN(C4)C2)C3)cc1	-12.4% (inactive)	8.43		
Fc1ccc(N/N=C(/c2ccccc2)c2ccccn2)cc1	8.3% (inactive)	9.54		
CC1CCc2cc(F)ccc2N1C(=O)CSc1nnc2c(n1)[nH]c1ccc(F)cc12 (configuration not stated)		-17.4		inactive
COC(=O)CCN(C(=O)c1ccc(C)c([N+](=O)[O-])c1)c1ccccn1	18% (inactive)	16.9		
Oc1ccccc1C1=NN(c2ccccc2)C(c2ccccc2)C1 (configuration not stated)		0.901	1.64 µM (active)	
COc1ccc2c(=O)c3ccccc3oc2c1	-3.99% (inactive)	-11.6		
O=C(c1cc(COc2ccccc2)on1)N1CCCC(OCc2cccnc2)C1 (configuration not stated)			1.03 µM (active)	
Cc1cc(-c2ccc(C)c(S(=O)(=O)N3CCN(c4ccccn4)CC3)c2)on1		-26.7		inactive
CC(=O)c1ccc(OCCCC(=O)Nc2cccc(S(=O)(=O)N(C)C)c2)cc1	2.99% (inactive)	1.3		
CC(C)c1ccc(C(O)P(=O)(OCc2ccccc2)c2ccc(N(C)C)cc2)cc1 (configuration not stated)	-15.1% (inactive)	1.68		
O=C1C2CCCN2C(c2cccs2)N1c1ccc(F)cc1 (configuration not stated)	0.267% (inactive)	-1.44		
N#C/C(=C/c1ccccc1[N+](=O)[O-])c1nnc2n1CCCCC2		5.26		inactive
Cn1cc(C=O)c2cc(F)ccc21	0.791% (inactive)			
CN1CCS/C1=C\C=C1/SC(=S)N(CC(=O)O)C1=O	21.7% (inactive)	6.49		
Cc1ccccc1S(=O)(=O)Nc1cccnc1	4.78% (inactive)	1.91		
Cc1c(C(=O)NCCN(C)C)oc2ccc(S(=O)(=O)N3CCCC3)cc12		13.1	0.116 µM (active)	
CCN(C(=O)COC(=O)/C=C/c1ccc(OC(F)F)c(OC)c1)C1CCS(=O)(=O)C1 (configuration not stated)	3.68% (inactive)	4.02		
Cn1c(SCc2ccccn2)nc2c1c(=O)[nH]c(=O)n2C		0.681	2.59 µM (active)	
O=C(CNc1cccc(S(=O)(=O)N2CCCCCC2)c1)Nc1cccc([N+](=O)[O-])c1		20.3	20.6 µM (active)	
Cc1nn(Cc2ccc(Cl)cc2)c(C)c1NC(=O)C(c1ccccc1)c1ccccc1		-18.5	23.1 µM (active)	
COc1ccc(NC2CCCN(C(=O)c3ccc4nc(C)c(C)nc4c3)C2)cc1OC (configuration not stated)				inactive
CCN1C(=O)[C@H]2[C@@H](c3ccc(-c4ccccc4)cc3)N[C@@](CC(C)C)(C(=O)OC)[C@H]2C1=O	7.26% (inactive)	7.59		
CN(C)c1ccc(/C=C/C(=O)c2cc(Cl)ccc2O)cc1		-22.6	4.11 µM (active)	
COc1ccc(N2CCN(C(=O)NC34CC5CC(CC(C5)C3)C4)CC2)cc1				inactive

SMILES	lipid storage change, negative = inhibition	cell number change [%]	Potency	outcome
Cc1cc(=O)oc(C)c1C(=O)NCCCN1CCN(c2ccc(F)cc2)CC1	9.77% (inactive)	2.43		
CSc1ccc(S(=O)(=O)NC2CC2)cc1		1.23		inactive
Cc1c(C#N)sc(C(N)=O)c1C	-3.02% (inactive)	10.5		
CC(C)COc1ccccc1C(=O)NC(CO)C(=O)O (configuration not stated)	10% (inactive)	-5.46		
O=C(O)c1cccnc1C(=O)O	2.1% (inactive)	-2.7		
CC1(C)CC2CC(C)(CN2C(=O)c2cc(-c3ccc(O)cc3)on2)C1 (configuration not stated)		16.1	0.92 µM (active)	
Cc1cc(NS(=O)(=O)c2c(C)[nH]c(=O)[nH]c2=O)ccc1Br				inactive
Cc1ccccc1C(=O)N1CCCC(N2CCN(Cc3ccc4c(c3)OCO4)CC2)C1 (configuration not stated)	5.73% (inactive)	0.496		
CCOC(=O)c1c(-c2ccccc2)csc1NC(=O)CSc1nc(N)cc(N)n1	13.1% (inactive)	11.6		
O=C(NCCc1csc(-c2cccnc2)n1)c1ccco1	1.09% [at 9.22 µM] (inactive)	14.6		
COc1ccc(N2CCN(C(=O)CSc3nnc(C)c(=O)[nH]3)CC2)cc1		2.46	29.1 µM (active)	
COC(=O)c1ccc(-c2ccc(/C=N/N3C(=O)C4C5C=CC(CC5)C4C3=O)o2)cc1 (configuration not stated)	-0.618% (inactive)	10.1		
CCOc1ccc(NC(=O)CSc2nc(=O)n(Cc3cccnc3)c3c2CCC3)cc1				inactive [at 0.0737 µM]
CN1C(=O)/C(=C/c2ccc(O)c([N+](=O)[O-])c2)N(C)C1=S	3.49% (inactive)	0.447		
Cc1ccc(OCC(=O)Nc2ccc(S(=O)(=O)N3CCOCC3)cc2)c(C)c1		25.8		inactive
O=C(CN1C(=O)NC2(CCCC2)C1=O)Nc1cc(Cl)ccc1Oc1ccccc1	23.3% (inactive)	2.01		
O=C(N[C@@H](CO)C(=O)NCc1ccccc1)c1ccc(C(F)(F)F)cc1	5.11% (inactive)	23.3		
O=C(NC1CCCCC1)C1CCN(C(=O)c2ccccc2Cl)CC1	-5% (inactive)	-4.35		
Cc1cccc(-c2nc(CN3CCCC(C(=O)NC4CCCCCC4)C3)c(C)o2)c1 (configuration not stated)	-4.34% (inactive)	2.33		
O=c1c(Cc2c(F)cccc2Cl)c(O)ccn1CCc1ccccn1		-22	14.1 µM (active)	
CC(=O)c1c(COC(=O)c2ccc(Cl)cc2)nc2ccccc2[n+]1[O-]	0.115% (inactive)	15.2		
CN1CCC(N(C)C(=O)c2ccc(Cl)c(S(=O)(=O)N3CCCCC3)c2)CC1		-2.26	14.6 µM (active)	
COc1ccc(S(=O)(=O)N(C)c2ccc(C(=O)N3CCCCC3)cc2)cc1OC	6.04% (inactive)	2.05		
COc1cc(C(C[N+](=O)[O-])c2c(C)cc3ccccn23)ccc1O (configuration not stated)		15.3	0.651 µM (active)	
